Shown are actives, neighbours in structure and some others; about 2.4% of the full set was active somewhere.
POLH inh: blocks human DNA polymerase eta activity; Q9Y253; recombinant Pol eta, fluorescent DNA replication assay; Potency, µM (doses to about 114 µM), without a hit: top-dose activity change, negative = inhibition, actives largely listed as inhibitors; 390,000 compounds, 1.2% hits; AID 588591; note: % is set by controls: 0 for no effect and ±100 for the full control effect
Target sequence (Q9Y253 whole entry, looked up): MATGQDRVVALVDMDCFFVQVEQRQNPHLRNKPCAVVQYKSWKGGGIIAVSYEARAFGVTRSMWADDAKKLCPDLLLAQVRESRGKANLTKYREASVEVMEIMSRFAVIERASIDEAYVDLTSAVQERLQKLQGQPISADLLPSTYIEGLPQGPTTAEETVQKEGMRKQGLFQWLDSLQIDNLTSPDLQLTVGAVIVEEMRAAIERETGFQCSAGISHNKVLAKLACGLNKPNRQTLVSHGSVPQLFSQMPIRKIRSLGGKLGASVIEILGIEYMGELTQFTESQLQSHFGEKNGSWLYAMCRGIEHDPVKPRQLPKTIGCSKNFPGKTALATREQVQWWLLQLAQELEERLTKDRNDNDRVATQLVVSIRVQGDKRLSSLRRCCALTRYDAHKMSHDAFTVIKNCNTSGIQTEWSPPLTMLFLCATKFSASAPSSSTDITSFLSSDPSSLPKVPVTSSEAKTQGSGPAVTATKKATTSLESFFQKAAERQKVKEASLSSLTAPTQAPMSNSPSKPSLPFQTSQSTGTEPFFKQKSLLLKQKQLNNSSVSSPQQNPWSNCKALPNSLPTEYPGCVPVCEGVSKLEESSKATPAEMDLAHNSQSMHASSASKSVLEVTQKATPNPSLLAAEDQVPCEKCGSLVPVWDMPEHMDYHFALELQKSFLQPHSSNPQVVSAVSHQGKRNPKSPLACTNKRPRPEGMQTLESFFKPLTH
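Pol eta at 10 nM preincubated with compounds 15 min at room temperature; reaction started with fluorescent substrate (50 nM final) and read kinetically at 0 and 10 min.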
GLS inhibitor: inhibitors of human glutaminase (GLS); GLS enzymatic activity, qHTS titration; Potency, µM (titrated, usually from 45.5 µM), for the others: top-dose activity change, negative = inhibition, usual class: inhibitors; 410,000 compounds, 0.21% hits; note: % is set by controls: 0 for no effect and ±100 for the full control effect
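Compounds were pin-transferred onto hKGA, after which L-glutamine (1 mM solution) and a detection mix of glutamate oxidase, HRP and Amplex Red were added. Initial and 30 min RT fluorescence reads were collected.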
POLI inh: DNA polymerase iota (human) inhibition; Q9UNA4; Pol iota fluorescent replication assay, 10 min; Potency, µM (top dose mostly 115 µM), inactives show at the highest dose activity, negative = inhibition, most hits filed as inhibitors; 390,000 compounds, 1% hits
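Fluorescent replication assay read twice, at 0 min and 10 min after adding 50 nM (final) substrate. Enzyme (10 nM) and compounds were first incubated 15 min at room temperature; enzyme-free buffer wells were negative controls.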
POLK inh: inhibitors of human DNA polymerase kappa; purified Pol kappa, fluorescent DNA synthesis assay, 10 min; Potency, µM (highest dose often 107 µM), inactives show top-dose activity, negative = inhibition, actives largely listed as inhibitors; 400,000 compounds, 0.53% hits; note: % is set by controls: 0 for no effect and ±100 for the full control effect
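Enzyme at 10 nM met test compounds for 15 min at room temperature. Substrate addition (50 nM final) began the reaction, which was monitored by fluorescence at 0 and 10 min.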
Pol beta inh: inhibitors of human DNA polymerase beta. 340,000 compounds, 1.3% hits. P06746. Pol beta primer extension/strand displacement, fluorescence kinetic. Potency, µM (highest dose often 114 µM), inactives show at the highest dose activity change, negative = inhibition, actives largely listed as inhibitors; note: % is set by controls: 0 for no effect and ±100 for the full control effect
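Pol beta (10 nM) and compounds were preincubated 15 min at room temperature, then 50 nM substrate (final) started primer extension/strand displacement. Reads were taken at 0 and 10 min; concentration-response data were fitted to a four-parameter Hill equation.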
APEX1 inh: blocks human APE1 abasic DNA cleavage | P27695 | recombinant APE1, TAMRA/BHQ-2 abasic DNA cleavage fluorescence | Potency, µM (series often up to 65.8 µM), for the others: at the highest dose activity change, negative = inhibition, most hits filed as inhibitors | 350,000 compounds, 0.35% hits | AID 2517;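 note: plate controls were vehicle for no effect and reference inhibitor for full effect; nearly all actives have a fitted effect of over 55% in size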
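0.75 nM APE1 + cpd, 15 min RT; start w/ 50 nM TAMRA/BHQ-2 THF-abasic dsDNA; kinetic fluor 525/598 nm ×3 reads @60 s; Δ(read3−read1); normalized to DMSO and NSC13755 control wells.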
* marks the source's active call; other numbers are inactive results; ? = inconclusive; nt = not tested or not shown; [ ] = remark or other dose. Calls come from the whole dose curve; as a rule, active = well fitted curve in the direction sought with a large enough effect; inconclusive = small, poorly fitted or top-dose-only effect, or another doubt; inactive = no such curve, though single readings can be large; an effect the other way counts as inactive or inconclusive. Potency is the fitted concentration of half-maximal effect.

SMILES	POLH inh	GLS inhibitor	POLI inh	POLK inh	Pol beta inh	APEX1 inh
CCN(CC)C(=O)c1ccc2c(c1)C1C(Cl)C(Sc3ccccc3[N+](=O)[O-])CC1C(C(=O)O)N2 (centres undefined)	17.8µM*	?	?	?	50.1µM*	-11.3%
CC(=O)Nc1cc([As](=O)(O)O)ccc1O	-12.9%	28.3%	?	-15.2%	-4.4%	6.1%
CCCCN1C(=O)/C(=C\c2ccco2)C(=O)N(CCc2ccccc2)C1=O	39.8µM*	0.4%	?	25.1µM*	8.91µM*	?
Cc1ccccc1NC(=O)CCl	0.3%	-4.4%	-13.2%	6.8%	-1.6%	-0.9%
Cc1cc(/C=C2/C(=O)NC(=O)N(Cc3ccco3)C2=O)c(C)n1-c1ccccc1O	50.1µM*	3.6%	44.7µM*	-32.5%	28.2µM*	-5.8%
CC(=O)O[C@H]1CCC2C3CCC4=CC(=O)CCC4=C3C=C[C@@]21C (some centres undefined)	-23.0%	-19.9%	28.2µM*	-13.6%	5.1%	-8.5%
CN1CCCN(C(=O)COc2ccccc2)CC1	-15.9%	-0.5%	0.0%	6.5%	12.7%	-14.7%
ClC1=C(Cl)C(Cl)(C2(Cl)C(Cl)=C(Cl)C(Cl)=C2Cl)C(Cl)=C1Cl	nt	nt	nt	6.7µM*	nt	11.2µM*
N.N.N.N.N.N.N.N.N.N.N.N.N.N.O.O.[Cl-].[Cl-].[Cl-].[Cl-].[Cl-].[Cl-].[Ru].[Ru].[Ru]	25.1µM*	nt	8.91µM*	nt	5.62µM*	8.6%
O=C(NC1(C(F)(F)F)Oc2ccc(Cl)cc2O1)N1CCC2(CC1)OCCO2 (centres undefined)	-14.1%	?	12.6%	0.3%	14.1µM*	-8.6%
O=C1NC(=O)C(=C/C=C/c2coc3ccc(Br)cc3c2=O)C(=O)N1	nt	nt	nt	nt	1.58µM*	?
O=[N+]([O-])c1cccc(C2N3CCCN23)c1 (centres undefined)	-17.2%	4.4%	17.5%	-1.2%	90.7%	12.4%
CCN(CC)C(=O)c1ccc(NC(=O)c2cccc(S(=O)(=O)N3CCN(Cc4ccccc4)CC3)c2)cc1	-17.8%	1.0%	6.4%	-11.4%	nt	-27.4%
O=C(CN1C(=O)S/C(=C\C=C\c2ccccc2)C1=O)Nc1ccccc1C(=O)O	35.5µM*	6.3%	?	4.2%	-6.7%	1.0%
CCN(CC)C(=S)NCCc1ccccc1	-4.6%	8.2%	-28.6%	-1.7%	9.1%	9.7%
CCN1C(=O)C(=Cc2cc(C)n(C3CC3)c2C)C(=O)N(CC)C1=S	-15.3%	-11.7%	11.7%	-13.3%	-0.3%	0.7%
COC(=O)C1=C(c2ccccc2)C[C@@H]2CC[C@H]1N2C(=O)NCc1ccc(F)cc1	-17.9%	1.8%	20.7%	14.1%	nt	nt
CCOP(=O)(OCC)C(NC(C)=O)C(Cl)(Cl)Cl (centres undefined)	9.6%	7.0%	1.6%	-9.4%	33.9%	11.2%
CN(C(=O)COc1nc2ccccc2s1)c1ccccc1	nt	nt	nt	13.3%[60.1 µM]	nt	-1.7%
CCOP(=O)(C#CC(C)(C)C)C(O)(c1ccccc1)C(F)(F)F (centres undefined)	-16.7%	-0.4%	-10.1%	-2.2%	1.3%	-2.2%
CS(=O)(=O)N1CCC2(CC1)CN(Cc1ccncc1)C2	nt	nt	nt	10.2%[60.1 µM]	nt	16.7%
Cc1ccc(N2C(=O)NC(=O)/C(=C\c3cccn3C(C)(C)C)C2=O)cc1	-10.5%	-3.6%	0.6%	-2.3%	-0.8%	0.8%
CCC(=O)N1N=C(c2c(O)n(CCc3ccccc3)c(=O)[nH]c2=O)CC1c1ccc(OC)c(OC)c1 (centres undefined)	-23.0%	4.8%	69.2%	2.1%	17.9%	-6.4%
O=C1NC(=O)N(c2ccccc2)C(=O)/C1=C\c1ccc([N+](=O)[O-])o1	nt	nt	nt	nt	7.94µM*	?
O=C(O)c1ccc2c(c1)C1C(Cl)C(Sc3ccccc3[N+](=O)[O-])CC1C(c1cccc([N+](=O)[O-])c1)N2 (centres undefined)	22.4µM*	-7.8%	?	50.1µM*	?	-9.6%
SMILES	POLH inh	GLS inhibitor	POLI inh	POLK inh	Pol beta inh	APEX1 inh
O=C1NC(=O)C(=Cc2coc3ccccc3c2=O)C(=O)N1	-6.8%	30.0%	10.5%	-3.6%	1.9%	-1.1%
C=CCn1c(O)c(C=NCCCn2ccnc2)c(=O)[nH]c1=O	-6.9%	0.4%	35.8%	-2.7%	0.316µM*	5.4%
CCC(C)c1ccc(N2C(=O)NC(=O)/C(=C/c3cccn3CCOc3ccc(C)cc3)C2=O)cc1 (centres undefined)	6.8%	6.0%	35.5µM*	-73.7%	11.4%	-3.7%
CCN1C(=O)C(=Cc2ccc(C)s2)C(=O)N(CC)C1=S	25.1µM*	-8.3%	0.5%	-12.7%	?	2.6%
O=C(O)c1cccc2c1NC(c1cccc([N+](=O)[O-])c1)C1CC(Sc3ccccc3[N+](=O)[O-])C(Cl)C21 (centres undefined)	31.6µM*	5.1%	?	?	?	-9.7%
O=C(c1ccc2c(c1)N(Cc1ccc(F)cc1)C(=O)c1ccccc1S2)N1CCC2(CC1)OCCO2	-23.8%	-2.3%	?	-21.9%[60.1 µM]	-13.4%	nt
O=C1NC(=O)N(c2ccccc2)C(=O)/C1=C\C=C\c1ccccc1	?	?	?	-11.4%	?	-1.9%
CC(C)(C)C(=O)OCC12CCC(O1)C1(C)C(=O)OCC21 (centres undefined)	-19.8%	-4.9%	-4.6%	-7.8%	44.9%	2.7%
CC(=O)O[C@H]1CC[C@H]2[C@@H]3CCC4=CC(=O)CCC4=C3C=C[C@]12C	nt	-13.0%	nt	7.5%[19.4 µM]	nt	nt
CCCCN1C(=O)/C(=C/c2ccc(N(C)C)cc2)C(=O)N(Cc2ccco2)C1=O	39.8µM*	1.8%	?	25.1µM*	22.4µM*	?
O=[N+]([O-])c1cc(-c2ccc([As](=O)(O)O)cc2)ccc1[As](=O)(O)O	nt	nt	nt	nt	20µM*	?
O=C(CCN1CCCCC1)Nc1ccc(Br)cc1C(=O)c1ccccc1	4.2%	-5.2%	10.6%	-15.5%	-2.4%	24.8%
ClC1=C(Cl)C(Cl)=C(Cl)C1=C/C=C/c1ccccc1	?	-7.4%	44.7µM*	?	?	?
CN1CCc2cc3c(c4c2C1Cc1ccccc1-4)OCO3 (centres undefined)	3.0%	44.4%	?	-1.9%	15.8µM*	33.1%
Cn1cccc1/C=C1/C(=O)NC(=O)N(Cc2ccc(F)cc2)C1=O	79.4µM*	-5.6%	39.8µM*	70.8µM*	1.4%	-9.7%
COC1=C(C)C(=O)c2c(c(COC(N)=O)c3n2C[C@@H]2[C@@H]3N2C)C1=O (some centres undefined)	nt	nt	56.2µM*	?	nt	nt
